The record followed here is PubChem BioAssay (NCI).

This is part of a sample that, as a whole, favours compounds with a hit. Of some 83,000 tested, about 20% had one in any assay.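 96-well plates, one dose, 48 hours. Percent growth reported; active if below 10.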 Unmarked numbers belong to inactive results. Activity calls are given as the source filed them.

The subject of the first experiment is SK-MEL-28 melanoma. Kind of experiment: NCI-60 one-dose screen, 48 h (100 = growth as untreated, 0 = no growth, -100 = all killed). Conditions: 10 µM unless noted.
On to `C=CCn1c(SCC(=O)Nc2ccc(C(=O)/C=C/c3ccc(Cl)cc3)cc2)nnc1-c1c[nH]c2ccccc12`, for which the growth is 90.2%.

On to `O=C(NNc1nc2cc(F)c(F)cc2n2c(CN3CC4CNCC4C3)ccc12)c1cnccn1` (stereo unspecified), for which the growth was 27.4%.

`COc1ccc2c(c1)c(CC(=O)[Se]CC#N)c(C)n2C(=O)c1ccc(Cl)cc1`: the growth is 37.6%.

`O=C(NNc1nc2cc(F)ccc2n2c(CN3CCC(O)C3)ccc12)c1cnccn1` (stereo unspecified): the growth is 25.5%.

In the case of `COc1ccc(COc2ccc(/C=C3\C(=O)Nc4ccccc43)cc2OC)cc1`, the growth is 107%.

Take `O=C(NNc1nc2cc(F)ccc2n2c(CO)ccc12)c1cnccn1`: the growth is 25.1%.

`N#Cc1cn(Cc2ccc(Cl)cc2Cl)c(C(=O)c2ccc(Br)cc2)c1N`: the growth is 99%.

As for `O=C(CN1CCN(c2cc(=O)n(-c3ccccc3)c3ccccc23)CC1)Nc1nc(-c2ccccc2)cs1`, the growth is 71.2%.

Consider `COc1ccc(CCOc2cc3c(cc2OC)CCN(C(=O)NCc2cocn2)C3c2ccc(C)cc2C)cc1` (stereo unspecified), for which the growth is 38.7%.

On to `COc1ccc(Oc2ccc(/C=N/NC(=O)CSc3nc4ccccc4c(=O)n3-c3ccc(Cl)cc3)cc2)cc1`, for which the growth was 89.3%.

For the compound `N#Cc1cccc(CN2CCC3=C(C2)C(=O)N(Cc2ccc(Cl)cc2)C2=NCCCN23)c1`, the growth was 44.8%.

`O=C(NNc1nc2cc(F)ccc2n2c(CN3CC4CNCC4C3)ccc12)c1cnccn1` (stereo unspecified): the growth is 31.5%.

Take `CCOc1ccccc1NC1=C(Cl)C(=O)c2nc(C)ccc2C1=O`: the growth is 14.6%.

For the compound `CCCCCc1ccc(S(=O)(=O)Nc2cccc(-c3csc(NC(=O)CCCCCN4CCN(CCO)CC4)n3)c2)cc1`, the growth was 71.1%.

As for `CCOc1ccc(NC2=C(Cl)C(=O)c3nc(C)ccc3C2=O)cc1`, the growth is 8.93% (active).

With `COc1cc(/C=C2\C(=O)Nc3ccccc32)ccc1OCc1ccc(Cl)cc1`, the growth was 92.9%.

Turning to `COc1cc(-c2nc(SCCC(C)C)nc(NNC(=O)c3ccncc3)c2C#N)cc(OC)c1OC`, the growth is 85.8%.

Regarding `O=C(NNc1nc2cc(F)cc(F)c2n2cccc12)c1cnccn1`, the growth was 25.8%.

In the case of `O=C(CCn1cc[n+](CC(=O)c2ccc(-c3ccccc3)cc2)c1)Nc1cccc2cccnc12`, the growth was 67.3%.

For `COc1c(N2CC3CCCNC3C2)c(F)cc2c(=O)c(C(=O)N/N=C/c3ccc4c(c3)OCO4)cn(C3CC3)c12` (stereo unspecified), the growth was 96.5%.

In the case of `COc1ccc(/C=C(/C)c2ccc3ccc(OC)cc3[o+]2)c(O)c1`, the growth is 96%.

In the case of `CN(C)CCNC(=O)c1ccc(-c2nc3ccc4[nH]ncc4c3c3c2CCC3)cc1`, the growth is 21.9%.

With `COc1ccccc1NC1=C(Cl)C(=O)c2nc(C)ccc2C1=O`, the growth was 14.1%.

For `CCNC(=O)N1CCc2cc(OC)c(OCCc3ccc(OC)cc3)cc2C1c1ccc(Cl)cc1C` (stereo unspecified), the growth was 43.3%.

Take `Cc1cc2nc(C(Cl)Cl)nc(-c3cccs3)n2n1`: the growth was 14.6%.

On to `CN(C)CCNC(=O)c1ccc(-c2nc3ccc4[nH]ncc4c3c3c2COCC3)cc1`, for which the growth is -6.13% (active).

Regarding `CN1CCN(Cc2ccc(NC(=O)c3cncc(C#Cc4cnc5ccc(OCC(C)(C)O)nn45)c3)cc2C(F)(F)F)CC1`, the growth is -38.9% (active).

As for `Nc1ncc(-c2ccc3ncnc(Nc4cccc(Cl)c4F)c3c2)cn1`, the growth is 65.2%.

Take `COc1ccc(/C=C/C(=O)c2cccc(NC(=O)CSc3nc4ccccc4c(=O)n3-c3ccccc3)c2)cc1OC`: the growth is 115%.

Regarding `O=C(NNc1nc2cc(F)ccc2n2c(CN3CCCC3)ccc12)c1cnccn1`, the growth is 30.8%.

Turning to `CC/C(=C/c1c(O)cccc1OC)c1ccc2c(OC)cccc2[o+]1`, the growth was 97.3%.

For the compound `CS(=O)(=O)Nc1cc(-c2ccc3ncc(C#N)c(NCc4ccccc4F)c3c2)cnc1Cl`, the growth is 5.71% (active).

Turning to `COc1ccccc1-n1cc(C#N)c(N)c1C(=O)c1ccc(Cl)cc1`, the growth is 74.3%.

`N=c1c2cc(-c3ccccc3)oc2ncn1/N=C/c1ccc(Cl)cc1`: the growth is 82.9%.

With `C=CCn1c(SCC(=O)Nc2ccc(C(=O)/C=C/c3cc(OC)c(OC)c(OC)c3)cc2)nnc1-c1c[nH]c2ccccc12`, the growth was 41.7%.

In the case of `COC(=O)C[Se]C(=O)Cc1c(C)n(C(=O)c2ccc(Cl)cc2)c2ccc(OC)cc12`, the growth is 62.8%.

Regarding `COc1ccc(NC2=C(Cl)C(=O)c3nc(C)ccc3C2=O)cc1OC`, the growth is 102%.

For `NC(N)=Nc1ccc(Oc2cccc(NC(N)=Nc3ccc(I)cc3F)c2)cc1`, the growth was 85.7%.

In another experiment the test system is SK-MEL-2 melanoma. Described as above. The note with it: 10 µM unless noted.
With `C=CCn1c(SCC(=O)Nc2ccc(C(=O)/C=C/c3ccc(Cl)cc3)cc2)nnc1-c1c[nH]c2ccccc12`, the growth was 88.7%.

For the compound `O=C(NNc1nc2cc(F)c(F)cc2n2c(CN3CC4CNCC4C3)ccc12)c1cnccn1` (stereo unspecified), the growth is 29.2%.

`COc1ccc2c(c1)c(CC(=O)[Se]CC#N)c(C)n2C(=O)c1ccc(Cl)cc1`: the growth is 39.3%.

For the compound `O=C(NNc1nc2cc(F)ccc2n2c(CN3CCC(O)C3)ccc12)c1cnccn1` (stereo unspecified), the growth was 20%.

Take `COc1ccc(COc2ccc(/C=C3\C(=O)Nc4ccccc43)cc2OC)cc1`: the growth is 108%.

For the compound `O=C(NNc1nc2cc(F)ccc2n2c(CO)ccc12)c1cnccn1`, the growth was 21.7%.

Regarding `N#Cc1cn(Cc2ccc(Cl)cc2Cl)c(C(=O)c2ccc(Br)cc2)c1N`, the growth was 97.9%.

Consider `O=C(CN1CCN(c2cc(=O)n(-c3ccccc3)c3ccccc23)CC1)Nc1nc(-c2ccccc2)cs1`, for which the growth was 88.9%.

Turning to `COc1ccc(CCOc2cc3c(cc2OC)CCN(C(=O)NCc2cocn2)C3c2ccc(C)cc2C)cc1` (stereo unspecified), the growth was -7.32% (active).

As to `COc1ccc(Oc2ccc(/C=N/NC(=O)CSc3nc4ccccc4c(=O)n3-c3ccc(Cl)cc3)cc2)cc1`, the growth was 97.6%.

Turning to `N#Cc1cccc(CN2CCC3=C(C2)C(=O)N(Cc2ccc(Cl)cc2)C2=NCCCN23)c1`, the growth was 26.4%.

Consider `O=C(NNc1nc2cc(F)ccc2n2c(CN3CC4CNCC4C3)ccc12)c1cnccn1` (stereo unspecified), for which the growth was 30.9%.

For the compound `CCOc1ccccc1NC1=C(Cl)C(=O)c2nc(C)ccc2C1=O`, the growth is -15.7% (active).

`CCCCCc1ccc(S(=O)(=O)Nc2cccc(-c3csc(NC(=O)CCCCCN4CCN(CCO)CC4)n3)c2)cc1`: the growth was 105%.

Consider `CCOc1ccc(NC2=C(Cl)C(=O)c3nc(C)ccc3C2=O)cc1`, for which the growth is -49.8% (active).

Take `COc1cc(/C=C2\C(=O)Nc3ccccc32)ccc1OCc1ccc(Cl)cc1`: the growth is 105%.

Turning to `COc1cc(-c2nc(SCCC(C)C)nc(NNC(=O)c3ccncc3)c2C#N)cc(OC)c1OC`, the growth is 101%.

For the compound `O=C(NNc1nc2cc(F)cc(F)c2n2cccc12)c1cnccn1`, the growth was 32.6%.

Turning to `O=C(CCn1cc[n+](CC(=O)c2ccc(-c3ccccc3)cc2)c1)Nc1cccc2cccnc12`, the growth is 90.1%.

For `COc1c(N2CC3CCCNC3C2)c(F)cc2c(=O)c(C(=O)N/N=C/c3ccc4c(c3)OCO4)cn(C3CC3)c12` (stereo unspecified), the growth was 103%.

Regarding `COc1ccc(/C=C(/C)c2ccc3ccc(OC)cc3[o+]2)c(O)c1`, the growth is 94.3%.

In the case of `CN(C)CCNC(=O)c1ccc(-c2nc3ccc4[nH]ncc4c3c3c2CCC3)cc1`, the growth is -22.8% (active).

In the case of `COc1ccccc1NC1=C(Cl)C(=O)c2nc(C)ccc2C1=O`, the growth was 78.8%.

In the case of `CCNC(=O)N1CCc2cc(OC)c(OCCc3ccc(OC)cc3)cc2C1c1ccc(Cl)cc1C` (stereo unspecified), the growth is 14.7%.

With `Cc1cc2nc(C(Cl)Cl)nc(-c3cccs3)n2n1`, the growth was 97.7%.

For `CN(C)CCNC(=O)c1ccc(-c2nc3ccc4[nH]ncc4c3c3c2COCC3)cc1`, the growth is -69.7% (active).

As to `CN1CCN(Cc2ccc(NC(=O)c3cncc(C#Cc4cnc5ccc(OCC(C)(C)O)nn45)c3)cc2C(F)(F)F)CC1`, the growth was -80.4% (active).

Regarding `Nc1ncc(-c2ccc3ncnc(Nc4cccc(Cl)c4F)c3c2)cn1`, the growth is 95.3%.

As for `COc1ccc(/C=C/C(=O)c2cccc(NC(=O)CSc3nc4ccccc4c(=O)n3-c3ccccc3)c2)cc1OC`, the growth is 104%.

As to `O=C(NNc1nc2cc(F)ccc2n2c(CN3CCCC3)ccc12)c1cnccn1`, the growth was 46%.

On to `CC/C(=C/c1c(O)cccc1OC)c1ccc2c(OC)cccc2[o+]1`, for which the growth was 107%.

`CS(=O)(=O)Nc1cc(-c2ccc3ncc(C#N)c(NCc4ccccc4F)c3c2)cnc1Cl`: the growth is -52.3% (active).

On to `COc1ccccc1-n1cc(C#N)c(N)c1C(=O)c1ccc(Cl)cc1`, for which the growth is 78.4%.

Consider `N=c1c2cc(-c3ccccc3)oc2ncn1/N=C/c1ccc(Cl)cc1`, for which the growth was 101%.

For the compound `C=CCn1c(SCC(=O)Nc2ccc(C(=O)/C=C/c3cc(OC)c(OC)c(OC)c3)cc2)nnc1-c1c[nH]c2ccccc12`, the growth is 101%.

As for `COC(=O)C[Se]C(=O)Cc1c(C)n(C(=O)c2ccc(Cl)cc2)c2ccc(OC)cc12`, the growth is 86.8%.

As to `COc1ccc(NC2=C(Cl)C(=O)c3nc(C)ccc3C2=O)cc1OC`, the growth was 100%.

Consider `NC(N)=Nc1ccc(Oc2cccc(NC(N)=Nc3ccc(I)cc3F)c2)cc1`, for which the growth was 85.9%.
